In PubChem BioAssay AID1851 (National Center for Advancing Translational Sciences (NCATS), 2009):
About 5,800 (36%) of roughly 16,000 compounds were called active. About 23% were inconclusive and are not listed. The list shows a part of the results. A number with no mark means an inactive call. Calls follow the shape of the dose curve; as a rule, active = well fitted curve in the direction sought with a large enough effect; inconclusive = small, poorly fitted or top-dose-only effect, or effect the other way; inactive = no such curve, though single readings can be large or run the other way.

Target: Cytochrome P450 2C19 (Homo sapiens) (UniProt P33261)
Assay: Cytochrome panel assay with activity outcomes
Conditions: recombinant CYP, pro-luciferin dealkylation, luminescence, p450-cyp2c19; series mostly up to 57.1 µM; activity, negative = inhibition: at the top concentration
% is scaled to controls: 0 for no effect and ±100 for the full control effect.

Sequence of Cytochrome P450 2C19 (Homo sapiens) (P33261 whole entry, looked up): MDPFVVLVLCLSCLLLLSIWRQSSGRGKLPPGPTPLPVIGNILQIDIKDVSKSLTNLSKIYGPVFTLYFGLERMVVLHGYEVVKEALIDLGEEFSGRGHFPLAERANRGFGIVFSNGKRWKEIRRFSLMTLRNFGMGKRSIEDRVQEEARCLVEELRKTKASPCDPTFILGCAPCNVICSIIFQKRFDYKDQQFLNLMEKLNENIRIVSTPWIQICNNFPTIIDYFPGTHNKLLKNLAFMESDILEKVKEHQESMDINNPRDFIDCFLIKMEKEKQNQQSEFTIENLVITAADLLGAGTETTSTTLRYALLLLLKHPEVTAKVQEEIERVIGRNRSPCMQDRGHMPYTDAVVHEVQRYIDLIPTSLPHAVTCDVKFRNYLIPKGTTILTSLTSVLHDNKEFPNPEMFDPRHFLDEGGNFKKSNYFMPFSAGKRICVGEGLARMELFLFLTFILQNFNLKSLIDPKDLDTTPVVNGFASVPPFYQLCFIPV

| SMILES | activity, negative = inhibition | AC50 |
| --- | --- | --- |
| COC(=O)C1=CCCN(C)C1 |  | inactive |
| c1ccc(CN2CC[C@@]3(CCCNC3)C2)cc1 | -44.4% |  |
| CCC1(CCSC(=N)N)C(=O)NC(=O)NC1=O | 20.6% [at 11.4 µM] |  |
| C[C@H](N)[C@H](O)c1ccc(O)c(O)c1 |  | inactive |
| O=C1NC(=S)NC(=O)C1=Cc1cccc2cc3ccccc3cc12 | -39.2% [at 11.4 µM] |  |
| c1ccc(N2CC3(CCNCC3)C2)cc1 | -41.3% |  |
| c1ccc([C@H]2CNCc3ccccc32)cc1 | -8.22% |  |
| C=CCN1CC[C@]23c4c5ccc(O)c4O[C@@H]2/C(=N/NC(=O)c2ccccc2)CC[C@@]3(O)[C@H]1C5 | -19.2% |  |
| O=C(O)c1ccccc1-c1c2cc(Br)c(=O)cc-2oc2[c]([Hg])c(O)c(Br)cc12 |  | 3.16 µM (active) |
| O=C1c2ccccc2-c2cc([N+](=O)[O-])c([N+](=O)[O-])cc21 |  | 0.398 µM (active) |
| CN1[C@@H]2CC[C@H]1CC(OC(=O)c1cc(Cl)cc(Cl)c1)C2 (some centres not stated) | -36.3% |  |
| CC1=NCCc2c1[nH]c1cc(O)ccc21 | -35.5% [at 25.6 µM] |  |
| CCCC(=O)Nc1ccc(N2CCN(CC)CC2)c(Cl)c1 | -15.6% |  |
| O=C(Nc1ccc(F)cc1F)c1cccnc1Oc1cccc(C(F)(F)F)c1 |  | 1.26 µM (active) |
| C[N+]1(C)CCc2cc3c(cc2[C@@H]1[C@@H]1OC(=O)c2c1ccc1c2OCO1)OCO3 | 18.5% |  |
| O=C(Oc1ccccc1)N1CCC2(CCCN(C(c3ccccc3)c3ccccc3)C2)CC1 | 15.4% |  |
| CCOC(=O)c1[nH]c(C)c(C(=O)N2CCC3(CC2)OCCO3)c1C |  | 5.01 µM (active) |
| CC1(C)N=C(N)N=C(N)N1c1cccc(C(=O)Nc2ccc(S(=O)(=O)F)cc2)c1 | 25.1% [at 11.4 µM] |  |
| CCCN(CCC)CCc1c[nH]c2ccc(C(N)=O)cc12 | -15% |  |
| C[N+](C)(C)[C@H](Cc1c[nH]c(=S)[nH]1)C(=O)O | -22.8% [at 11.4 µM] |  |
| c1ccc(CN2CCC3(CCc4ccccc43)CC2)cc1 |  | 2.51 µM (active) |
| COC(=O)C(O)(c1c(C)[nH]c2ccccc12)C(F)(F)F (configuration not stated) |  | 5.01 µM (active) |
| COc1ccc2[nH]c3c(c2c1)CCN=C3C | -3.57% [at 25.6 µM] |  |
| C=CCN1C[C@H](C)N([C@H](c2ccc(C(=O)N(CC)CC)cc2)c2cccc(OC)c2)C[C@H]1C | -46.3% |  |
| CC(C)N[C@@H](C)Cc1ccc(I)cc1 | 14.9% |  |
| c1cnc(N2CC[C@@]3(CCCNC3)C2)nc1 | -7.58% |  |
| CCC[C@@](C)(COC(N)=O)COC(=O)NC(C)C | -25% [at 25.6 µM] |  |
